Bioassay records deposited in PubChem BioAssay by National Center for Advancing Translational Sciences (NCATS).
12-LOX inh = ALOX12 (human) lipoxygenase inhibition. purified 12hLO, xylenol orange hydroperoxide absorbance. Potency, µM (doses to about 108 µM), for inactives: top-dose activity change, negative = inhibition, actives largely listed as inhibitors. 580,000 compounds, 1.1% hits. AID 1671190; also: potency is read from the fitted curve at half-maximal effect
Target sequence (P18054 whole entry, looked up): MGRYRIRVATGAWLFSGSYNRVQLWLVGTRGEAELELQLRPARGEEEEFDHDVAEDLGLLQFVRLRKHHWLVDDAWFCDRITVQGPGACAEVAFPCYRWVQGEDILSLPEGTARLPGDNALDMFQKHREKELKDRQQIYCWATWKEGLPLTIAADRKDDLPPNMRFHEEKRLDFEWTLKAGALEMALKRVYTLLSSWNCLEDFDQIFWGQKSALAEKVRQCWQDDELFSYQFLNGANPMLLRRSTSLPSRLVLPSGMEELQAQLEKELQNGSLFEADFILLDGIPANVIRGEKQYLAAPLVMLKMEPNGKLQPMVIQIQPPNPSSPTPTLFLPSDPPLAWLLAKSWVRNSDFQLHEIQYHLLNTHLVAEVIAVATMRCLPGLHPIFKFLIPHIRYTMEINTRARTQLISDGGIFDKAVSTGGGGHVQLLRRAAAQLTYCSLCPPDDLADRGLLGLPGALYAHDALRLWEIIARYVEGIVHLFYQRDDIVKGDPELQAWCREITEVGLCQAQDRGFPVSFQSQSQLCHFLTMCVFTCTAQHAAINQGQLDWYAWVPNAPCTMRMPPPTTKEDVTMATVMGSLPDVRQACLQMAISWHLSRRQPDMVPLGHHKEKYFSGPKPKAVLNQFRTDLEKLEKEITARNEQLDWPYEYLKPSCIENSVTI
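Purified human 12hLO at 150 nM in 25 mM Hepes, 0.01% Triton X-100, pH 7.0, preincubated 15 min at room temperature with compound. Reaction started with 40 uM arachidonic acid, 30 min at room temperature. Hydroperoxide measured by Fe-xylenol orange, 573/405 nm absorbance ratio.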
TDP1 cell CPT = DT40-hTDP1 cell growth loss with CPT; chicken DT40 Tdp1-/-;hTDP1 cells + 20 nM CPT, ATP luminescence, 48 h; 420,000 compounds, 12% hits; Potency, µM (series often up to 46.2 µM), for inactives: top-dose activity change, negative = growth inhibition, usual class: inhibitors; also: potency is read from the fitted curve at half-maximal effect; nearly all actives have a fitted effect of over 55% in size
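Cell growth measured by CellTiter-Glo luminescence after a minimum 48 h, 37 C compound exposure with 20 nM CPT in Tdp1-knockout DT40 cells stably expressing hTDP1, seeded 400/well; qHTS titration format.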
IL1B secr inh = blocks inflammasome-driven IL-1 beta release; activity change, % at 57.5 µM; 360,000 compounds, 4.7% hits; THP-1 LPS/ATP IL-1B secretion, AlphaLISA, 16 h; stronger effect = lower value; in the data active = activity change below about -50%; inconclusive = mostly about -30% to -49%
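Secreted IL-1B measured by AlphaLISA bead assay after 16 h compound exposure of THP-1 cells; compounds (final up to 57.5 uM) added 1 h before LPS (250 ng/mL) and ATP (1.25 mM) stimulation; lower signal means less secretion.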
HT1080-NT tox = kills 2HG-producing HT-1080-NT fibrosarcoma cells; HT-1080-NT fibrosarcoma viability, CellTiter-Glo ATP luminescence, 48 h; Potency, µM (titrated, usually from 46.1 µM), for the others: top-dose activity, negative = less viability, most hits filed as cytotoxic; 360,000 compounds, 1.6% hits;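 also: NT is the 2HG producing partner of a matched IDH1 knockdown line; potency is read from the fitted curve at half-maximal effect; 0% = DMSO-treated cells and -100% = media-only wells without cells; nearly all actives have a fitted effect of over 55% in size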
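Fibrosarcoma NT cells, 750 per well in 5% FBS RPMI, were exposed to compound for 48 hours. Viability: CellTiter-Glo luminescence.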
HT1080 IDH1KD tx = kills HT-1080 cells with IDH1 knockdown; HT-1080 IDH1 knockdown viability, ATP luminescence, 48 h; Potency, µM (series often up to 46.1 µM), inactives show at the highest dose activity, negative = toxicity, hits mostly cytotoxic; 360,000 compounds, 2% hits;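 also: potency is read from the fitted curve at half-maximal effect; 0% = DMSO wells and -100% = cell-free medium wells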
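% activity derives from luminescence (CellTiter-Glo), normalised to DMSO and no-cell wells. HT-1080-IDH1KD cells, 750/well, had 48 h compound exposure at 37 °C.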
DT40 TDP1 no CPT = qHTS for Inhibitors of human tyrosyl-DNA phosphodiesterase 1 (TDP1): qHTS in cells in absence of CPT | Potency, µM (series often up to 46.2 µM), for the others: at the highest dose activity change, negative = growth inhibition, usual class: inhibitors | 420,000 compounds, 15% hits | DT40 Tdp1-/- hTDP1 cells, no CPT, ATP luminescence, 48 h | AID 686978, 2013; also: potency is read from the fitted curve at half-maximal effect; nearly all actives have a fitted effect of over 55% in size
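Cells were dispensed at 400 per well, compounds added by pin tool, plates incubated ≥48 hr at 37 °C, then CellTiter-Glo added for 30 min at room temperature before luminescence reading. Line: DT40 Tdp1-/- complemented with hTDP1; camptothecin omitted.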
* marks the source's active call; other numbers are inactive results; ! = repeats disagree; [ ] = dose if it differs, or a comment. The full list was thinned out, with hits kept by preference. Unless noted, calls follow the shape of the dose curve; as a rule, active = well fitted curve in the direction sought with a large enough effect; inconclusive = small, poorly fitted or top-dose-only effect, or another doubt; inactive = no such curve, though single readings can be large; an effect the other way counts as inactive or inconclusive. Unless noted, % is scaled to controls: 0 for no effect and ±100 for the full control effect.

What do the screens show for `Cc1ccc(-c2nc(Cn3c(-c4ccccc4)nc(C)c(CCO)c3=O)c(C)o2)cc1`?
12-LOX inh: 5%

What do the screens show for `COc1ccc(CN2C(=O)C(CC(=O)NCc3ccco3)CC(C(=O)N3CCOCC3)=C2C)cc1` (stereo not drawn)?
12-LOX inh: -20%; TDP1 cell CPT: 11%; IL1B secr inh: -13; HT1080-NT tox: 3%; HT1080 IDH1KD tx: 4%; DT40 TDP1 no CPT: inconclusive

Results for CS(=O)(=O)N1C[C@@H](C(=O)Nc2ccc(N3CCOCC3)cc2)[C@H](c2ccncc2)C1 ?
12-LOX inh: 7%

Results for CC1=C[C@@H](CNCc2ccccc2O)[C@H](C(C)C)C[C@H]1Cc1nc2c(C)cccc2[nH]1 ?
12-LOX inh: 63µM*

Results for COc1ccc(NC(=O)CCn2c(=O)c3cccn3c3cccnc32)cc1Cl ?
12-LOX inh: 0%; TDP1 cell CPT: 0%; DT40 TDP1 no CPT: -24%

Results for CC(C)NC(=O)Nc1cccc(C(=O)NC(C)c2cccc(Cl)c2)c1 (stereo not drawn) ?
12-LOX inh: -43%

Results for CC(C)(CO)N=C1NS(=O)(=O)c2cc([N+](=O)[O-])ccc21 ?
12-LOX inh: -10%; TDP1 cell CPT: -17%; IL1B secr inh: 57; HT1080-NT tox: 0%; HT1080 IDH1KD tx: 2%; DT40 TDP1 no CPT: inconclusive

Results for O=C1Nc2cc3c(cc2C1=O)sc1ccccc13 ?
12-LOX inh: 33%; TDP1 cell CPT: 21µM*; HT1080-NT tox: -1%; HT1080 IDH1KD tx: -6%; DT40 TDP1 no CPT: 29µM*

How did Cc1cc(=O)[nH]c(N=N/C(=N/Nc2ccc(O)cc2)c2ccccc2)n1 do in these assays?
12-LOX inh: 0%; TDP1 cell CPT: 5.8µM*; IL1B secr inh: 112; HT1080-NT tox: -19%; HT1080 IDH1KD tx: inconclusive; DT40 TDP1 no CPT: 6.5µM*

How did CCOc1ccc(Nc2oc(COc3ccccc3F)nc2C#N)cc1 do in these assays?
12-LOX inh: 6%

How did COC(=O)C1=C(C)NC(C)=C(C(=O)OCCCN2CCC(c3ccccc3)(c3ccccc3)CC2)C1c1cccc([N+](=O)[O-])c1 (stereo not drawn) do in these assays?
12-LOX inh: inconclusive; TDP1 cell CPT: 18µM*; DT40 TDP1 no CPT: 11µM*

How did CC(C)NC(=O)C1(C)CCN1Cc1ccc(C(F)(F)F)cc1 (stereo not drawn) do in these assays?
12-LOX inh: -19%; TDP1 cell CPT: inconclusive; IL1B secr inh: 2; HT1080-NT tox: 19%; HT1080 IDH1KD tx: 1%; DT40 TDP1 no CPT: inconclusive

Results for CCCNC(=O)C1(C)CCCN(Cc2ccc(Cl)cc2)C1 (stereo not drawn) ?
12-LOX inh: 17%; TDP1 cell CPT: inconclusive; IL1B secr inh: 0; HT1080-NT tox: 25%; HT1080 IDH1KD tx: 24%; DT40 TDP1 no CPT: inconclusive

Results for COc1ccc(Cn2cc(C(=O)c3ccc(Cl)cc3)c(=O)c3cc4c(cc32)OCO4)cc1 ?
12-LOX inh: -9%; TDP1 cell CPT: inconclusive; DT40 TDP1 no CPT: 23µM*

How did O=C(O)c1cc(-n2c(/C=C\c3ccc(F)cc3)nc3ccccc3c2=O)ccc1Cl do in these assays?
12-LOX inh: 7%; TDP1 cell CPT: 15µM*; DT40 TDP1 no CPT: 21µM*

Results for CSc1ccc(NC(=O)C2(C)CCN2C(=O)Cc2ccc(C(C)(C)C)cc2)cc1 (stereo not drawn) ?
12-LOX inh: -3%; TDP1 cell CPT: 23µM*; IL1B secr inh: -6; HT1080-NT tox: inconclusive; HT1080 IDH1KD tx: inconclusive; DT40 TDP1 no CPT: inconclusive

How did Cc1cc(N(C)C)ccc1/C=C/c1ccnc2ccccc12 do in these assays?
TDP1 cell CPT: 11µM*; DT40 TDP1 no CPT: 7.9µM*

What do the screens show for `CC(Sc1ncnc2nc[nH]c12)C(=O)NCCc1c[nH]c2ccc(F)cc12` (stereo not drawn)?
12-LOX inh: -11%

What do the screens show for `O=C(COc1ccc(-c2nnco2)cc1)c1ccc(F)c(F)c1`?
12-LOX inh: -18%

What do the screens show for `CCCCN1C(=O)C(NC(=O)c2ccc(C(C)(C)C)cc2)(C(F)(F)F)C(C(=O)OC)=C1C` (stereo not drawn)?
12-LOX inh: -5%; TDP1 cell CPT: inconclusive; DT40 TDP1 no CPT: 23µM*

What do the screens show for `O=C(CCCOC(=O)c1c(Cl)ccc(Cl)c1Cl)c1ccc(F)cc1`?
12-LOX inh: -44%

What do the screens show for `O=C(Nc1ccn(Cc2cccc3ccccc23)n1)c1cccnc1`?
12-LOX inh: 6%; TDP1 cell CPT: inconclusive; IL1B secr inh: -4; HT1080-NT tox: -19%; HT1080 IDH1KD tx: inconclusive; DT40 TDP1 no CPT: inconclusive

How did O=C1c2[nH]nc(-c3ccccc3O)c2C(c2cccc(Cl)c2)N1Cc1ccco1 (stereo not drawn) do in these assays?
12-LOX inh: -4%; TDP1 cell CPT: inconclusive; IL1B secr inh: -12; HT1080-NT tox: inconclusive; HT1080 IDH1KD tx: inconclusive; DT40 TDP1 no CPT: 18µM*

How did CCOC(=O)C1=C(C)N(c2ccc3c(c2)OCO3)C(=O)NC1c1cccc(F)c1 (stereo not drawn) do in these assays?
12-LOX inh: -6%

What do the screens show for `CCN(Cc1cccc(F)c1)C(=O)c1cc(-c2ccncc2)nc2ccccc12`?
12-LOX inh: 1%

How did COc1ccc(-c2noc(CCCCC(=O)N3CCN(c4cc(C)ccc4C)CC3)n2)cc1 do in these assays?
12-LOX inh: 12%; TDP1 cell CPT: 4.1µM*; IL1B secr inh: 14; HT1080-NT tox: -22%; HT1080 IDH1KD tx: -29%; DT40 TDP1 no CPT: 2.9µM*

What do the screens show for `CCCCCn1c(-c2ccco2)nc2nc3ccccc3nc21`?
12-LOX inh: 35µM*; TDP1 cell CPT: inconclusive; IL1B secr inh: -16; HT1080-NT tox: 1%; HT1080 IDH1KD tx: -6%; DT40 TDP1 no CPT: inconclusive
